Assay results as given in PubChem BioAssay AID463173 (ICCB-Longwood Screening Facility, Harvard Medical School, 2010).
About 4,300 (8.3%) of roughly 52,000 compounds were called active. Cut-off read from the data, not from the text of the source: active = survival mostly below about 52% (no sharp cut-off); inactive = mostly above about 56%. This excerpt belongs to a sample that is enriched for actives.

system: DeltatarO mutant; test: growth inhibition of S. aureus wild type versus tarO mutant, primary screen, teichoic acid synthesis inhibitors, RN4220, OD600 (AID 463173); conditions: OD600, 18 h, active compounds read low, screened at 18.75 µg/mL (by protocol)

Row | Structure (SMILES) | survival
1 | Cc1cccn2c(=O)c(C(=O)NCCc3ccc(S(N)(=O)=O)cc3)c(O)nc12 | 51% (inactive)
2 | CC(C)(C)C(=O)Nc1c(C(=O)N2CCN(c3ccc(F)cc3)CC2)oc2ccccc12 | 80% (inactive)
3 | CC1=C(C(=O)Nc2ccc(C)cc2C)C(c2ccccc2C)n2ncnc2N1 (configuration not stated) | 100% (inactive)
4 | Cc1ccc2occ(CC(=O)N(Cc3ccc(Cl)cc3)C3CCS(=O)(=O)C3)c2c1 (configuration not stated) | 64% (inactive)
5 | CC1=C(C(=O)Nc2ccc(F)cc2F)C2(CCCCCC2)OC1=O | 83% (inactive)
6 | Cc1ccc(CNC(=O)CCSCc2ccccc2F)cc1 | 78% (inactive)
7 | Cc1ccc(-c2nc(S(=O)(=O)c3ccc(C)cc3)c(N3CCCCCC3)o2)cc1 | 70% (inactive)
8 | CCN(CC)S(=O)(=O)c1ccc(NC(=O)CN(c2ccccc2)S(=O)(=O)N(C)C)cc1 | 69% (inactive)
9 | COc1ccc(-c2noc(CNC(=O)c3ccccc3Br)n2)cc1 | 51% (inactive)
10 | CC(C)NC(=O)C1CCN(c2nc3ccccc3nc2C(F)(F)F)CC1 | 101% (inactive)
11 | COC(=O)c1ccccc1NC(=O)c1cn2c3c(ccc(Cl)c3c1=O)OC(C)C2 (configuration not stated) | 84% (inactive)
12 | CCCCn1cnc2cc(NCc3ccc(OCC)cc3)ccc21 | 11% (active)
13 | COc1cccc(OC)c1C(=O)Nc1cccc(-c2nc3cc(C)cc(C)c3o2)c1 | 68% (inactive)
14 | COc1cc(NS(=O)(=O)c2cnc(N)nc2)cc(OC)c1 | 76% (inactive)
15 | Cc1c(C(=O)N2CCOCC2)oc2c1-c1nn(CC(=O)NCc3ccccc3)cc1CC2 | 79% (inactive)
16 | C=CCn1c(O)c(CN2CCOCC2)c(C)c(C#N)c1=O | 89% (inactive)
17 | O=C(Nc1ccc(F)cc1)c1oc2ccccc2c1NC(=O)C1CCCCC1 | 11% (active)
18 | CCOc1ccc(C2N3CC4(C(C)C)CN2CC(C(C)C)(C3)C4=O)cc1OC (configuration not stated) | 91% (inactive)
19 | CC(=O)c1cc2c(cc1N/C(=N/S(=O)(=O)c1ccc(C)cc1)c1ccc(F)cc1)OCO2 | 83% (inactive)
20 | Cc1cccc(Nc2nnc(-c3ccc(C)c(S(=O)(=O)N4CCCCC4)c3)c3ccccc23)c1 | 104% (inactive)
21 | CNC(=O)C1CCC(Cn2c(=O)c3sccc3n(CC(=O)Nc3ccc(C)c(C)c3)c2=O)CC1 (configuration not stated) | 70% (inactive)

Row | Structure (SMILES) | survival
22 | Cc1ccc(NC(=O)CSc2nncn2C)c(C)c1 | 75% (inactive)
23 | CC(=O)N1c2ccc(S(=O)(=O)N3CCN(c4cc(Cl)ccc4C)CC3)cc2CC1C (configuration not stated) | 87% (inactive)
24 | CC(=O)N1c2c(cc(Br)cc2S(=O)(=O)NCc2ccccc2Cl)CC1C (configuration not stated) | 46% (active)
25 | CC(=O)N1CCCc2cc(S(=O)(=O)N3CCC(C(=O)NCCC(C)C)CC3)ccc21 | 91% (inactive)
26 | Cc1cccc(C)c1NC(=O)C(NS(=O)(=O)c1cccs1)c1ccccc1 (configuration not stated) | 56% (inactive)
27 | Cc1ccc(CCNC(=O)CCCn2c(=O)c3ccccc3n(Cc3ccccc3C)c2=O)cc1 | 88% (inactive)
28 | CN(C)N=Nc1ccc(S(N)(=O)=O)cc1 | 92% (inactive)
29 | COc1ccc(-c2nc3c4cnn(-c5ccccc5F)c4ncn3n2)cc1 | 59% (inactive)
30 | COC(=O)c1ccc2c(=O)n(CCCCCC(=O)NCCc3ccccc3)c(=O)[nH]c2c1 | 79% (inactive)
31 | COc1ccc(CNC(=O)c2ccc(Cn3c(=O)c4cccn4c4cccnc43)cc2)c(OC)c1 | 58% (active)
32 | Cc1ccc(Cl)cc1NC(=O)Cn1c(=O)n(Cc2ccccc2)c(=O)c2oc3ccccc3c21 | 81% (inactive)
33 | O=S(=O)(c1ccc2[nH]c3c(c2c1)CCCCC3)N1CCN(c2ccccc2)CC1 | 91% (inactive)
34 | O=C(c1cc(-c2ccc(O)cc2)on1)N1CCN(c2ccccc2)CC1 | 96% (inactive)
35 | CCC(CC)C(=O)Nc1nnc(C(C)(C)C)s1 | 95% (inactive)
36 | CCn1c(C(=O)NCc2ccc(OC(C)C)cc2)cc2oc3ccccc3c21 | 33% (active)
37 | COc1ccc(-c2noc(-c3ccc(N4CCCC4)c([N+](=O)[O-])c3)n2)cc1OC | 59% (inactive)
38 | CCc1ccc(NC(=O)CC2C(=O)OCCN2CC)cc1 (configuration not stated) | 5% (active)
39 | CCOC(=O)c1noc2nc(C)n(CC(=O)Nc3cc(Cl)ccc3OC)c(=O)c12 | 109% (inactive)
40 | O=C(CSc1nccn1Cc1ccc(Cl)cc1)Nc1ccc2c(c1)OCCO2 | 94% (inactive)
41 | CCOC(=O)c1cnc2ccc(OCC)cc2c1NCCc1ccc(OC)c(OC)c1 | 116% (inactive)
42 | CCCN1C(=O)c2[nH]nc(-c3ccccc3O)c2C1c1cccc(OCc2ccccc2)c1 (configuration not stated) | 8% (active)

Row | Structure (SMILES) | survival
43 | Cc1nccn1S(=O)(=O)c1c(C(C)C)cc(C(C)C)cc1C(C)C | 86% (inactive)
44 | Cc1ccc(C)c(Cn2c(SCC(=O)NCc3ccccc3)nc3ccccc32)c1 | 73% (inactive)
45 | CSc1ccc(CCNC(=O)c2ccc3c(Cl)c4c(nc3c2)CCCC4)cc1 | 64% (inactive)
46 | CCc1ccc(NC(=O)c2ccc(F)c(S(=O)(=O)N(C)C3CCCCC3)c2)cc1 | 84% (inactive)
47 | CC(C)(C)OC(=O)N1CCC(c2c(C(=O)Nc3ccc4c(c3)OCCO4)cnn2-c2ccccc2)CC1 | 96% (inactive)
48 | Cc1nn(C(=O)COc2ccccc2)c(C)c1Sc1ccccc1 | 115% (inactive)
49 | COc1cc(OC)c(N(C)C(=O)CSc2c3c(nc4ccc(Cl)cc24)CCCC3)cc1Cl | 33% (active)
50 | CN(C)c1ccc(-n2c(CCC(=O)O)ccc2-c2ccccc2)cc1 | 60% (inactive)
51 | COc1ccccc1NC(=O)c1cc2c(C)nn(-c3ccccc3)c2s1 | 0% (active)
52 | CCc1ccc(O)c(C(=O)c2cnc3cc(-c4ccc(C)cc4)nn3c2)c1 | 89% (inactive)
53 | CC(=O)Nc1cc(-c2ccc(Cl)cc2)[nH]n1 | 106% (inactive)
54 | CC(C)CCN(Cc1ccco1)C(=O)c1cc2c(Cl)nc3ccccc3c2s1 | 68% (inactive)
55 | CN(Cc1ccccc1)c1ncnc2c1nnn2C | 72% (inactive)
56 | CCN(c1ccccc1)S(=O)(=O)c1nnc(NC(=O)C(C)Oc2ccccc2)s1 (configuration not stated) | 43% (inactive)
57 | O=C(Cn1cc(SCc2ccc(C(F)(F)F)cc2)c2ccccc21)N1CCCC1 | 55% (inactive)
58 | Cc1ccccc1OCCSc1nc2ccc(NC(=O)c3ccco3)cc2s1 | 25% (active)
59 | COc1ccc(-n2nnc(-c3nsc(NC(=O)c4cccc(C)c4)n3)c2C)cc1OC | 88% (inactive)
60 | COC1CCCC(C(=O)Nn2c(C3CC3)nc3ccccc3c2=O)C1 (configuration not stated) | 69% (inactive)
61 | CCOc1ccccc1N1CC(c2nc3ccccc3n2CCCOc2ccccc2OC)CC1=O (configuration not stated) | 76% (inactive)
62 | Cc1ccc(-n2nc(C)c(C(=O)NCCCN3CCN(c4cccc(Cl)c4)CC3)c2-n2cccc2)cc1 | 0% (active)
